In ChEMBL document CHEMBL1961873, “Compounds: GSK PKIS; Assays: Nanosyn kinase panel” (2012):

Experiments:
[1] = biological target: T1, Serine/threonine-protein kinase D2 (Homo sapiens) (UniProt Q9BZL6); settings: at 1 µM;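 further: mean value of PRKD2 inhibition, from the GSK PKIS screening panel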
T1 sequence (whole entry): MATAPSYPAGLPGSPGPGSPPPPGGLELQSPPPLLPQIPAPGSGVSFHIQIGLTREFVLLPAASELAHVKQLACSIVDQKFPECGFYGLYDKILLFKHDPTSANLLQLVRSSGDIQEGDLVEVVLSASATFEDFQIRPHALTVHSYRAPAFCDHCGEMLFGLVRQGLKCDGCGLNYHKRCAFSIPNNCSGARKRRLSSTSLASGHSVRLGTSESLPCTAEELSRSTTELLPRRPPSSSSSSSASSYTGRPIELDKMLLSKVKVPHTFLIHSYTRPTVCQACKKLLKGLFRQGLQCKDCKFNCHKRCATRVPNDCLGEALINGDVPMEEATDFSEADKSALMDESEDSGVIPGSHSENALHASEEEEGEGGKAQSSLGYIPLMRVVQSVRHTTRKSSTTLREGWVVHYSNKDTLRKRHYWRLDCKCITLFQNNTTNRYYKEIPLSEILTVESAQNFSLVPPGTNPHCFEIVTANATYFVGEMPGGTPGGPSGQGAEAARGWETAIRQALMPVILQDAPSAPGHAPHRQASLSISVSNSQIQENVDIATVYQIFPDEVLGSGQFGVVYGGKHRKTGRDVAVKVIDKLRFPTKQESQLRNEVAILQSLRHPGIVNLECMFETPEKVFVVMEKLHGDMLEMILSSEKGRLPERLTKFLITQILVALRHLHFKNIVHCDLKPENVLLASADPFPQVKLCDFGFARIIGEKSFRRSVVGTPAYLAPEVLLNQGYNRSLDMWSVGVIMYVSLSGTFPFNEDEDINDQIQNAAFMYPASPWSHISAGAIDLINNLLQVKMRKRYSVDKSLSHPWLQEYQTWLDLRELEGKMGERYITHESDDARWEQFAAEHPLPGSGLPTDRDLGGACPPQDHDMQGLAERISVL

[2] = biological target: T2, Serine/threonine-protein kinase D3 (Homo sapiens) (UniProt O94806); settings: at 0.1 µM
T2 sequence (whole entry): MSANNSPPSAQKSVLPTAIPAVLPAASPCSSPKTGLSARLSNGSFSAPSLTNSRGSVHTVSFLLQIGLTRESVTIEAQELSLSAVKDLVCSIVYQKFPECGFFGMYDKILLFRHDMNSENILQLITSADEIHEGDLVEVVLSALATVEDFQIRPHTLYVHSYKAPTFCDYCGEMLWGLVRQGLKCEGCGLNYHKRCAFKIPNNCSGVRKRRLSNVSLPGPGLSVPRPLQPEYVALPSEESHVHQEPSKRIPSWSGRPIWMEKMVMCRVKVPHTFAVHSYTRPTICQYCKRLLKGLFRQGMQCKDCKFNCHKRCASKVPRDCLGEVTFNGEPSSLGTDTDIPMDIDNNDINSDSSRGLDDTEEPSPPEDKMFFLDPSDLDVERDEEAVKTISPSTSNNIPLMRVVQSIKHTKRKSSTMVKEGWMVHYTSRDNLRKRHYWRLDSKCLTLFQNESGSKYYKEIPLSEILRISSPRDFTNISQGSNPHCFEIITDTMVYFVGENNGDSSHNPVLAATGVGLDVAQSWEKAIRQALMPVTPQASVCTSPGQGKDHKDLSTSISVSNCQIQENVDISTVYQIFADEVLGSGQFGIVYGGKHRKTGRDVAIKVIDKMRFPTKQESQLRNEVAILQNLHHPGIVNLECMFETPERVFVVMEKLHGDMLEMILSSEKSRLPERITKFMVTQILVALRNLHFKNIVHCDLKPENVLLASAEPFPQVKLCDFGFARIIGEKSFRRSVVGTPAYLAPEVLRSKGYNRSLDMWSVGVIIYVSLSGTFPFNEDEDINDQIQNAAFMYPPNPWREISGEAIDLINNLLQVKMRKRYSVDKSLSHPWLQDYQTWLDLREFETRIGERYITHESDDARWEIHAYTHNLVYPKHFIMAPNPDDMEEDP

[3] = biological target: T2, Serine/threonine-protein kinase D3 (Homo sapiens); settings: at 1 µM
[4] = biological target: T3, cGMP-dependent protein kinase 1 (Homo sapiens) (UniProt Q13976); settings: at 0.1 µM
T3 sequence (whole entry): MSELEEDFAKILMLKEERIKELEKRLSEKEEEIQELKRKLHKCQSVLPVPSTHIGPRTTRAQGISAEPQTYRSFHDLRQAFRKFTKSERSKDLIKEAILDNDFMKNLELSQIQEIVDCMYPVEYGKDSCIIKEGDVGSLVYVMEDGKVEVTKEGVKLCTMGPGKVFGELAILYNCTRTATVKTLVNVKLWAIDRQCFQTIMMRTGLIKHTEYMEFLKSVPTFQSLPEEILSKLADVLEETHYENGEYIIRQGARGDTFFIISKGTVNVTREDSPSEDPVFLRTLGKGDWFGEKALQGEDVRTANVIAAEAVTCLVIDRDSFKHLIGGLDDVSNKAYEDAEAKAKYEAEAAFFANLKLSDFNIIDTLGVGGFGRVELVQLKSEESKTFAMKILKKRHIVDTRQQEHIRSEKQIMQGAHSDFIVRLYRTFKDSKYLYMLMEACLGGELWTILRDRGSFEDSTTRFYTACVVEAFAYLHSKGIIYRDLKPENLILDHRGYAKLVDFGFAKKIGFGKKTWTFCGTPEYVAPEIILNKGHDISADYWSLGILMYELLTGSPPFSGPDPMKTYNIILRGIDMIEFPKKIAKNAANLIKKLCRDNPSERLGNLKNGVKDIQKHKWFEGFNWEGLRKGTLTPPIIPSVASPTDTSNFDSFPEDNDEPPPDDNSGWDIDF

[5] = biological target: T3, cGMP-dependent protein kinase 1 (Homo sapiens); settings: at 1 µM
[6] = biological target: T4, cGMP-dependent protein kinase 2 (Homo sapiens) (UniProt Q13237); settings: at 0.1 µM
T4 sequence (whole entry): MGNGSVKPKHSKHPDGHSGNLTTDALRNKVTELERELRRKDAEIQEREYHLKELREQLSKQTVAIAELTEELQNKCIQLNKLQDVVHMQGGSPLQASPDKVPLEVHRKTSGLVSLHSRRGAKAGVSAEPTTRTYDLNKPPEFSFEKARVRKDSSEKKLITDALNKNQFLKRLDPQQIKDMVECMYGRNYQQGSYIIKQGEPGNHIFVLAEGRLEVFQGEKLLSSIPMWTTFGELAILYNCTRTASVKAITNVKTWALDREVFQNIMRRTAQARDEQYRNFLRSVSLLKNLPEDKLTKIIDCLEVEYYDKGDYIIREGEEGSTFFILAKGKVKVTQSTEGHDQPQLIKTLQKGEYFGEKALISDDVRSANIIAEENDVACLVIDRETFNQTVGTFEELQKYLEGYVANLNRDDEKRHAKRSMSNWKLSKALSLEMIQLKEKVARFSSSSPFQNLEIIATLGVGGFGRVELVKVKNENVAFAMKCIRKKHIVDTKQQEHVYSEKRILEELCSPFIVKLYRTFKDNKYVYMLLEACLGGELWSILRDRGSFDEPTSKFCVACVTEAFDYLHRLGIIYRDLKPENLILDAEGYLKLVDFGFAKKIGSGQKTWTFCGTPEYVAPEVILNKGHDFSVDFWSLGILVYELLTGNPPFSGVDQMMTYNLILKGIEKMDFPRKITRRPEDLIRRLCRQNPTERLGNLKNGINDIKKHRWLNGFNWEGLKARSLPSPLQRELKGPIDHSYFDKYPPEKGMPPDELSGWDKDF

[7] = biological target: T4, cGMP-dependent protein kinase 2 (Homo sapiens); settings: at 1 µM
[8] = biological target: T5, cAMP-dependent protein kinase catalytic subunit PRKX (Homo sapiens) (UniProt P51817); settings: at 0.1 µM
T5 sequence (whole entry): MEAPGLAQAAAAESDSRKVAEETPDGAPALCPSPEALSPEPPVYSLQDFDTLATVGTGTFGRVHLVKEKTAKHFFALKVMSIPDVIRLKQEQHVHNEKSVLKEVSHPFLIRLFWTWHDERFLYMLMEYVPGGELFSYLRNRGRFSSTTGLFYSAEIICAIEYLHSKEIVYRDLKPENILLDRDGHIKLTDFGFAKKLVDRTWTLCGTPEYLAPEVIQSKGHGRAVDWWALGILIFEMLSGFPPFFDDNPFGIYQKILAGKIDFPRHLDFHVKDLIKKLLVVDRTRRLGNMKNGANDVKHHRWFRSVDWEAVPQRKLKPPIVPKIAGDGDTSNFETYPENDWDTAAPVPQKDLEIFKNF

[9] = biological target: T5, cAMP-dependent protein kinase catalytic subunit PRKX (Homo sapiens); settings: at 1 µM
[10] = biological target: Rho-associated protein kinase 1 (Homo sapiens) (UniProt Q13464); settings: at 0.1 µM
Chain of Rho-associated protein kinase 1 (Homo sapiens) (Q13464 2-1354 limits assumed): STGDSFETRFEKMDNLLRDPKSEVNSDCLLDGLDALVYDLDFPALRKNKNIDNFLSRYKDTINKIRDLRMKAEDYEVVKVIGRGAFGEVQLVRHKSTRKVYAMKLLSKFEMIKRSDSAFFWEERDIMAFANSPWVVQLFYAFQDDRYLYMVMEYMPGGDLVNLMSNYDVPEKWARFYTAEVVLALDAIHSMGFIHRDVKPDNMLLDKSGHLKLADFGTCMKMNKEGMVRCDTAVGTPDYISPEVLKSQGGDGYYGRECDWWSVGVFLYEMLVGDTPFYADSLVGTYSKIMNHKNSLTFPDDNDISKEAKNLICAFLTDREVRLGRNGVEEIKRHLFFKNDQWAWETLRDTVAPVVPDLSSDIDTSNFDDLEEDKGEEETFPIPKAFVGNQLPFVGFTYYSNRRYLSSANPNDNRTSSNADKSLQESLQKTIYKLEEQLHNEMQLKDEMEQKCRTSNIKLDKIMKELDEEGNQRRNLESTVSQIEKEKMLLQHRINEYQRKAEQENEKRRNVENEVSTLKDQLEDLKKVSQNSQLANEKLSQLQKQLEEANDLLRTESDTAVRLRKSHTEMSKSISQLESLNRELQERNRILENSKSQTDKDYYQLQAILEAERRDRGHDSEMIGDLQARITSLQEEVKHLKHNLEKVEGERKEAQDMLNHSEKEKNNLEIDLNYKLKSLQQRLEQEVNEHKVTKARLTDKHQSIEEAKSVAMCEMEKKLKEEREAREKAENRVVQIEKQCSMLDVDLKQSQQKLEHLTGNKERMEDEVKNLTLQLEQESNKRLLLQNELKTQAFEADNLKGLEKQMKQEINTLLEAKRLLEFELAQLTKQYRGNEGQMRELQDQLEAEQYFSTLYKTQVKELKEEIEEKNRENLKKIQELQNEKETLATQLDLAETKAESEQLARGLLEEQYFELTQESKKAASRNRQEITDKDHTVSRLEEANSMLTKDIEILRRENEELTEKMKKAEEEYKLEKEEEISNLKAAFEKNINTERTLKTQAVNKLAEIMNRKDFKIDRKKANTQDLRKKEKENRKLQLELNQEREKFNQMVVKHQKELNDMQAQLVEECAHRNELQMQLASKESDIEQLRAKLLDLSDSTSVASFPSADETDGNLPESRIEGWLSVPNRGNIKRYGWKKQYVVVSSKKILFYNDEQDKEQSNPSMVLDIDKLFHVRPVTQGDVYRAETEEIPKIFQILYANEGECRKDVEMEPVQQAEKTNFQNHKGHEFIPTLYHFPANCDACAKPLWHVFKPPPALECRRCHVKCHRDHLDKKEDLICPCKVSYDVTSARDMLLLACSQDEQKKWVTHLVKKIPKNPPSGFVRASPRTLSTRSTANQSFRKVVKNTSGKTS

[11] = biological target: Rho-associated protein kinase 1 (Homo sapiens) (UniProt Q13464); settings: at 1 µM
[12] = biological target: Rho-associated protein kinase 2 (Homo sapiens) (UniProt O75116); settings: at 0.1 µM
Chain of Rho-associated protein kinase 2 (Homo sapiens) (O75116 whole entry, looked up): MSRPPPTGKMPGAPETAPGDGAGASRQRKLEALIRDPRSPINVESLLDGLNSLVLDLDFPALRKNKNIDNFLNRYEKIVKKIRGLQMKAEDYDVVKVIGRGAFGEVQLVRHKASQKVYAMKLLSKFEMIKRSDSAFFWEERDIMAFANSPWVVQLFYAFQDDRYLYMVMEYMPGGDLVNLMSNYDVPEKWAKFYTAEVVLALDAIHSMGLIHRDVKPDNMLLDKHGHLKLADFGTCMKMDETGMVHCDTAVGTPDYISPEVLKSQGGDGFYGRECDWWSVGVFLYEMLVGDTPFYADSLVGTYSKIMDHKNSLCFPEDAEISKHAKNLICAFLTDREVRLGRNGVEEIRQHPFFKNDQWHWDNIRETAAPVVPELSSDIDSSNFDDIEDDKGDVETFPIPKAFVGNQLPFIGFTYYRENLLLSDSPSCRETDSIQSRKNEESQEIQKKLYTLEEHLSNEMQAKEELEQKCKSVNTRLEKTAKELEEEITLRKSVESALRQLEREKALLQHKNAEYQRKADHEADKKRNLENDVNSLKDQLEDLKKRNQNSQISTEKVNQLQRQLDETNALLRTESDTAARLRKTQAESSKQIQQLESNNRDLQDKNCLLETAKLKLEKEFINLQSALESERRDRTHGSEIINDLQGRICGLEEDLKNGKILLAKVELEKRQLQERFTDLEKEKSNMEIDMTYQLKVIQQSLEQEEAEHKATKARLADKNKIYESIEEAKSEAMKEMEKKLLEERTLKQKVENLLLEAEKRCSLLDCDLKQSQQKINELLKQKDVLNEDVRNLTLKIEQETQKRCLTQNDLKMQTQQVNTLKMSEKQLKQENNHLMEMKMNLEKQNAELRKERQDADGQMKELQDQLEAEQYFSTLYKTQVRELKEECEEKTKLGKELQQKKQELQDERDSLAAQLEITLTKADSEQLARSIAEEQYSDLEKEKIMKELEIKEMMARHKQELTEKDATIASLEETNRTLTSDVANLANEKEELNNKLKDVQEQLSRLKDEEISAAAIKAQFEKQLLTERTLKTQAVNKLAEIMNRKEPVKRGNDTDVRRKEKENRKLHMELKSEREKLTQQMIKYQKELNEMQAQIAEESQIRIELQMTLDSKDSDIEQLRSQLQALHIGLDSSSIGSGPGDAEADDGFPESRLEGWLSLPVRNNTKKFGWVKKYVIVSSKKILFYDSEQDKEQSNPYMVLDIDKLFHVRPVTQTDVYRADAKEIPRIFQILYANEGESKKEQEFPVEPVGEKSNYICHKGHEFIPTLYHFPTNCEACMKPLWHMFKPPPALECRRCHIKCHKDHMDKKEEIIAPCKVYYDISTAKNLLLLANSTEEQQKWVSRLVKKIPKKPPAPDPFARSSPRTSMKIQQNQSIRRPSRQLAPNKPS

[13] = biological target: Rho-associated protein kinase 2 (Homo sapiens) (UniProt O75116); settings: at 1 µM
[14] = biological target: Ribosomal protein S6 kinase alpha-1 (Homo sapiens) (UniProt Q15418); settings: at 0.1 µM
Chain of Ribosomal protein S6 kinase alpha-1 (Homo sapiens) (Q15418 whole entry): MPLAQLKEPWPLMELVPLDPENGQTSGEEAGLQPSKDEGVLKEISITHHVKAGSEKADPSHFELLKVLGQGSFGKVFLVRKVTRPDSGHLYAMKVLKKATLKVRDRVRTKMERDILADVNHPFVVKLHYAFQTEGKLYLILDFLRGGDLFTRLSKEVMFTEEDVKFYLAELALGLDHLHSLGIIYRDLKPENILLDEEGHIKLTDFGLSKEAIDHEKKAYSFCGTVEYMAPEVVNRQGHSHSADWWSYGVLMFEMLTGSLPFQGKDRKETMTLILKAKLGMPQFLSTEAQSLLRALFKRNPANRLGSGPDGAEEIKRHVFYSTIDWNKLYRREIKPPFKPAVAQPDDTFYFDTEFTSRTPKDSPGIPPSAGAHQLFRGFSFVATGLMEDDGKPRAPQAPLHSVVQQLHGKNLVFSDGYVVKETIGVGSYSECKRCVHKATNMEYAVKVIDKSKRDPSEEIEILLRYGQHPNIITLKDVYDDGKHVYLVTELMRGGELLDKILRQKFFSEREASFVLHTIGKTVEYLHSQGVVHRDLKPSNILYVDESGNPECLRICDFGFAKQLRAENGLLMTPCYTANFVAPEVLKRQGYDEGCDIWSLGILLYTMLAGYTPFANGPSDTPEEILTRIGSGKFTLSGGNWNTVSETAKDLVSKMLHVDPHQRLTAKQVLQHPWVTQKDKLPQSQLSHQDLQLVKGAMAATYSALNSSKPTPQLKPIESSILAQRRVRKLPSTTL

[15] = biological target: Ribosomal protein S6 kinase alpha-1 (Homo sapiens) (UniProt Q15418); settings: at 1 µM
[16] = biological target: Ribosomal protein S6 kinase alpha-3 (Homo sapiens) (UniProt P51812); settings: at 0.1 µM
[17] = biological target: Ribosomal protein S6 kinase alpha-3 (Homo sapiens) (UniProt P51812); settings: at 1 µM
[18] = biological target: Ribosomal protein S6 kinase alpha-2 (Homo sapiens) (UniProt Q15349); settings: at 0.1 µM
Chain of Ribosomal protein S6 kinase alpha-2 (Homo sapiens) (Q15349 whole entry): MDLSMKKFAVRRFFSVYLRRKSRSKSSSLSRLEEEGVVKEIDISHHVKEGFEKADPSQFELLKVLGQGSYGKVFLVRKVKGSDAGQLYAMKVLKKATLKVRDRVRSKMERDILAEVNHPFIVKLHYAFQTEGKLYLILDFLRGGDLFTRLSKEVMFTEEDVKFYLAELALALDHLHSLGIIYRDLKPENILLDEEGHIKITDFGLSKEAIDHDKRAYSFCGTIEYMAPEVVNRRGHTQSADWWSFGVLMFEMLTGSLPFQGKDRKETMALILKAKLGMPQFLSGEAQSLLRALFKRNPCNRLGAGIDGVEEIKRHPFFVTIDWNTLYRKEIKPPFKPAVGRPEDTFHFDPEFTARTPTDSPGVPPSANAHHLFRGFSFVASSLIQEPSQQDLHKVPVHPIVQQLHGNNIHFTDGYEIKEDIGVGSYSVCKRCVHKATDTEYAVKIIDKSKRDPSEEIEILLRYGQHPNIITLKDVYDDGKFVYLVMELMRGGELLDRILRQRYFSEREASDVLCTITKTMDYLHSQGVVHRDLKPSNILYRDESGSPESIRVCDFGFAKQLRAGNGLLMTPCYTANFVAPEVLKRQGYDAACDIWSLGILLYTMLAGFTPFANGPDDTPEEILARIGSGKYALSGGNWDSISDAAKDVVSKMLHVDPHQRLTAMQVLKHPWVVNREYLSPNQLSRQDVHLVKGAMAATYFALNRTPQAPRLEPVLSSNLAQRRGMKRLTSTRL

[19] = biological target: Ribosomal protein S6 kinase alpha-2 (Homo sapiens) (UniProt Q15349); settings: at 1 µM
[20] = biological target: Ribosomal protein S6 kinase alpha-6 (Homo sapiens) (UniProt Q9UK32); settings: at 0.1 µM;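 further: reported value is the mean inhibition of RSK4, from the GSK PKIS kinase inhibitor screen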
Chain of Ribosomal protein S6 kinase alpha-6 (Homo sapiens) (Q9UK32 whole entry): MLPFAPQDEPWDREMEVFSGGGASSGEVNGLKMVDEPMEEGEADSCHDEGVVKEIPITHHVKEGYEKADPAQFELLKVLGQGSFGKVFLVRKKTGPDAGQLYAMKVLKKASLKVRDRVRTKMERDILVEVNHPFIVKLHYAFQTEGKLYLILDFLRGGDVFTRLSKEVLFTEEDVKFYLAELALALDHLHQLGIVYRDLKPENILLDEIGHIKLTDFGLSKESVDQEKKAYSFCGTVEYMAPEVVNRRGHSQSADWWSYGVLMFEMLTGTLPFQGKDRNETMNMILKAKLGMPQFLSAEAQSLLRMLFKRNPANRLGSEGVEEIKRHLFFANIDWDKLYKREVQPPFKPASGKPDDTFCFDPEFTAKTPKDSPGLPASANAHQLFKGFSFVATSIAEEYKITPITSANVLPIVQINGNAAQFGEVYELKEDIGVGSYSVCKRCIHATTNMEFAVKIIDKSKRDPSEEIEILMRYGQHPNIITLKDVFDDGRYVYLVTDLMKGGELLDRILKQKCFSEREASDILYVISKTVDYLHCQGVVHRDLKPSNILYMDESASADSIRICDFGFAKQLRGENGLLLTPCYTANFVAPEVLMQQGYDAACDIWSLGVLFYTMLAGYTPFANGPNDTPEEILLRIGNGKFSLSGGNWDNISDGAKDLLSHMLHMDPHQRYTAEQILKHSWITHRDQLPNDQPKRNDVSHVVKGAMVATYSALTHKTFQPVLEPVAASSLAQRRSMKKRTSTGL

Row | SMILES | inhibition [1] | inhibition [2] | inhibition [3] | inhibition [4] | inhibition [5] | inhibition [6] | inhibition [7] | inhibition [8] | inhibition [9] | inhibition [10] | inhibition [11] | inhibition [12] | inhibition [13] | inhibition [14] | inhibition [15] | inhibition [16] | inhibition [17] | inhibition [18] | inhibition [19] | inhibition [20]
1 | CCOc1ccc2c(-c3ccnc(Nc4cc(OC)cc(C(F)(F)F)c4)n3)cnn2n1 | 0.81% | -0.03% | 1.2% | 0.85% | 7.21% | 0.36% | 2.15% | 0.62% | 0.2% | -0.28% | -0.21% | 0.14% | -0.36% | -0.43% | -1.47% | -0.09% | -1.49% | 0.44% | 0.33% | 1.36%
2 | N#Cc1ccc2c(-c3ccnc(NC4CC4)n3)c(-c3ccc(F)cc3)nn2c1 | 44.2% | 6.5% | 41.7% | 1.2% | -0.35% | 0.69% | -1.36% | 1.65% | 0.23% | 0.62% | 0.26% | 0.99% | 0.79% | 0.57% | 0.36% | 0.08% | 0.42% | 1.03% | 1.48% | 1.23%
3 | Cc1nnc(-c2cccc(-c3ccc(C(=O)NCC4CC4)cc3)c2)o1 | 7.93% | 6.14% | 7.35% | 3.58% | 5.43% | 3.23% | 3.44% | 3.54% | 4.63% | 0.97% | 2.23% | 3.74% | 6.19% | 2.8% | 4.92% | 1.25% | 1.76% | 3.01% | 2.85% | 2.12%
4 | Fc1ccc(Nc2nccc(-c3c(-c4ccc(C(F)(F)F)cc4)nn4ncccc34)n2)cc1F | 3.98% | 5.05% | 4.35% | 2.4% | 3.28% | 0.92% | 2.82% | 0.62% | -1.3% | 0.45% | 2.54% | 1.24% | 2.36% | 0.24% | -0.46% | -0.49% | -1.74% | 1.11% | 2.41% | 1.29%
5 | COc1ccc(Nc2ncc(-c3ccccc3)o2)cc1OC | 3.42% | 0.5% | 2.14% | 0.71% | 3.32% | 0.93% | 3.83% | -0.11% | -0.56% | -0.21% | 2.03% | -0.31% | 2.22% | 0.28% | 2.18% | 0.01% | 2.14% | 1.32% | 4.35% | 0.4%
6 | CS(=O)(=O)CCNCc1ccc(-c2ccc3ncnc(Nc4ccc(OCc5ccccc5)cc4)c3c2)o1 | 2.54% | 3.53% | 3.51% | 2.37% | 1.88% | 2.69% | 2.6% | 1.54% | 1.49% | 1.22% | 1.69% | 2.02% | 2.23% | 2.15% | 3.81% | 2.27% | 2.78% | 3.11% | 4.28% | 2.96%
7 | O=C(Nc1n[nH]c2nnc(-c3cccnc3)cc12)C1CC1 | 0.68% | -0.7% | 0.02% | -0.91% | 0.14% | 1.31% | 7.32% | -0.34% | -0.33% | -0.21% | 1.3% | 0.06% | 0.61% | 0.83% | 0.39% | 0.41% | 0.86% | 0.73% | 1.89% | 0.32%
